Measured values taken from PubChem BioAssay (NCATS).
Results filed as inconclusive are left out. The source made the active and inactive calls. Unless noted, calls follow the shape of the dose curve; as a rule, active = well fitted curve in the direction sought with a large enough effect; inconclusive = small, poorly fitted or top-dose-only effect, or another doubt; inactive = no such curve, though single readings can be large; an effect the other way counts as inactive or inconclusive.

Assays:
[1] = qHTS for differential inhibitors of proliferation of Plasmodium falciparum line D10 (AID 1877);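 also: parasites grown with compound for 72 h before DNA staining; plate controls were vehicle wells for no effect and reference inhibitor wells for full effect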
[2] = qHTS for differential inhibitors of proliferation of Plasmodium falciparum line Dd2 (AID 1882); details: Potency: Plasmodium falciparum Dd2 proliferation inhibition;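 also: series mostly up to about 29 µM; plate controls were DMSO vehicle for no effect and 0.29 µM artemisinin for full effect; nearly all actives have a fitted effect of over 65% in size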
Summary of the method: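 SYBR Green DNA fluorescence (ex 485, em 535 nm) after overnight lysis quantifies parasite growth; compound exposure lasted 72 h at 37 C on infected red cells at 2.5% hematocrit, 0.3% parasitemia (final). Artemisinin 0.29 uM and vehicle wells define normalization.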

[3] = qHTS for differential inhibitors of proliferation of Plasmodium falciparum line W2 (AID 1883); details: Potency: Plasmodium falciparum W2 proliferation inhibition;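 also: parasites grown with compound for 72 h before lysis and staining; 0% = vehicle wells and -100% = control inhibitor wells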
[4] = qHTS for differential inhibitors of proliferation of Plasmodium falciparum line HB3 (AID 1886); details: Potency: Plasmodium falciparum HB3 proliferation inhibition;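 also: parasites grown with compound for 72 h before SYBR Green readout; plate controls were vehicle for no effect and reference inhibitor for full effect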
[5] = qHTS Assay for Modulators of Human Peripheral Myelin Protein 22 (PMP22) Expression/Activity (AID 1967; active = well fitted curve in the direction sought with a large enough effect in the signal ratio; the % refers to the signal ratio;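 also: 0% = untreated cells and 100% end not stated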)
Summary of the method: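 MSC80 mouse Schwann cells stably carrying Pmp22 promoter–green click beetle luciferase plus EF-alpha–red luciferase control were dosed for 24h at 37 °C. Dual-colour luminescence was filter-overlap corrected; %Activity came from green/red ratio versus untreated cells.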

[6] = target: Ferritin light chain (Equus caballus) (UniProt P02791); assay: qHTS Validation Assay for Identification of Novel General Anesthetics (AID 2323); also: series mostly up to about 77 µM; % is scaled to controls: 0 for no effect and ±100 for the full control effect
Chain of Ferritin light chain (Equus caballus) (P02791 2-175 limits assumed): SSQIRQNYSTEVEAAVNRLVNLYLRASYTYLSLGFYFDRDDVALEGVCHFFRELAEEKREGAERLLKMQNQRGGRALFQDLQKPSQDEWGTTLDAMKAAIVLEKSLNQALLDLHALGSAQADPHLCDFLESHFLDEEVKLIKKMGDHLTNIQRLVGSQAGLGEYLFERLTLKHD
Summary of the method: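 Competitive displacement of profluorescent 1-aminoanthracene (1-AMA, 50% saturated solution in PBS) from 10 uM horse-spleen apoferritin. Compounds incubated 10 min at room temperature; fluorescence read at 380 nm excitation/535 nm emission, normalized to free 1-AMA and complex, fitted with four-parameter Hill equation.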

[7] = target: ATP-dependent DNA helicase Q1 (Homo sapiens) (UniProt P46063); assay: qHTS Validation Assay for Inhibitors of RecQ-Like Dna Helicase 1 (RECQ1) (AID 2353);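 also: plate controls were DMSO vehicle for no effect and enzyme-free control for full effect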
Chain of ATP-dependent DNA helicase Q1 (Homo sapiens) (P46063 whole entry, looked up): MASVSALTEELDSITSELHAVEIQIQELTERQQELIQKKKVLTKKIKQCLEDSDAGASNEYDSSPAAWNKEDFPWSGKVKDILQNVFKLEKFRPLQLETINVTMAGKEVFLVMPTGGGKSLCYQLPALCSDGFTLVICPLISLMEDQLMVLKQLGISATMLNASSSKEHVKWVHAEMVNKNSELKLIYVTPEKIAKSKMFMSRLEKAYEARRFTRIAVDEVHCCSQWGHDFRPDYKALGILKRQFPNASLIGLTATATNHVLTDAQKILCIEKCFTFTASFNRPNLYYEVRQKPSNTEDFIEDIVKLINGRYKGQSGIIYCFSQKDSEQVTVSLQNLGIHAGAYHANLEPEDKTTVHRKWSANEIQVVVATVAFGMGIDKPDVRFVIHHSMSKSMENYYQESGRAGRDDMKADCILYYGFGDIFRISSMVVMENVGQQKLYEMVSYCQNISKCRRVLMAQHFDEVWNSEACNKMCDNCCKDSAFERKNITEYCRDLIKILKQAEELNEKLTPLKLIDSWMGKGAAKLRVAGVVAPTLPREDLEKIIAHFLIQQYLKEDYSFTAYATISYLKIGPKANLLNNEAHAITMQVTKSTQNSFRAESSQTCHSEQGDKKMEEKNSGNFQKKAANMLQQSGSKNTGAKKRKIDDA
Summary of the method: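 RECQ1T1 50 nM; forked duplex (20 bp + 30-nt ss tails) 200 nM, ATP 2 mM final; pH 8.0, 2 mM MgCl2, 2.5 ug/ml poly(dI-dC); 15 min compound preincubation; discontinuous kinetic read over 2 h at RT.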

[8] = Validation screen for inhibitors of Lassa infection (AID 463096; calls by dose curve; also: % is scaled to controls: 0 for no effect and ±100 for the full control effect)
[9] = Validation screen for small molecules that induce DNA re-replication in MCF 10A normal breast cells (AID 463097); also: 0% is about no effect; nearly all actives have a fitted effect of over 60% in size
Summary of the method: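 Readout: Hoechst nuclear fluorescence intensity, 405 ex / 500-530 em, by scanning plate imager; re-replication scored as increase in nuclei with elevated DNA content. Cells exposed to compound 48 hr, 37 C, 5% CO2 beforehand.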

[10] = Quantitative high throughput screen for delayed death inhibitors of the malarial parasite plastid, 96 hour incubation (AID 488745);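 also: luciferase-expressing P. falciparum in erythrocytes at 2% hematocrit and 0.1% parasitemia; series mostly up to about 29 µM; % is scaled to controls: 0 for no effect and ±100 for the full control effect; nearly all actives have a fitted effect of over 70% in size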
Summary of the method: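 Readout is firefly luciferase luminescence from an integrated reporter in P. falciparum; lower signal marks inhibited growth. Cultures at 2% hematocrit and 0.1% parasitemia were treated with compound across two generations (96 h, 37 C, 5% CO2).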

[11] = Quantitative high throughput screen for delayed death inhibitors of the malarial parasite plastid, 48 hour incubation (AID 488752); also: % is scaled to controls: 0 for no effect and ±100 for the full control effect; nearly all actives have a fitted effect of over 65% in size
Summary of the method: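 First, compound was pinned into RPMI 1640 medium containing 0.5% Albumax. Next, reporter-parasite-infected erythrocytes were added to 2% hematocrit and 0.1% parasitemia. After 48 h at 37 C under 5% CO2, luciferase detection reagent was added and luminescence read.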

[12] = target: M-phase phosphoprotein 8 (Homo sapiens) (UniProt Q99549); assay: qHTS Validation Assay for Inhibitors for MPP8 Chromodomain Interactions with Methylated Histone Tails (AID 488949);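 also: AlphaScreen signal from MPP8 chromodomain bound to biotinylated H3K9me3 peptide; top concentration of the series differs between compounds; % is scaled to controls: 0 for no effect and ±100 for the full control effect; nearly all actives have a fitted effect of over 55% in size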
Chain of M-phase phosphoprotein 8 (Homo sapiens) (Q99549 whole entry, looked up): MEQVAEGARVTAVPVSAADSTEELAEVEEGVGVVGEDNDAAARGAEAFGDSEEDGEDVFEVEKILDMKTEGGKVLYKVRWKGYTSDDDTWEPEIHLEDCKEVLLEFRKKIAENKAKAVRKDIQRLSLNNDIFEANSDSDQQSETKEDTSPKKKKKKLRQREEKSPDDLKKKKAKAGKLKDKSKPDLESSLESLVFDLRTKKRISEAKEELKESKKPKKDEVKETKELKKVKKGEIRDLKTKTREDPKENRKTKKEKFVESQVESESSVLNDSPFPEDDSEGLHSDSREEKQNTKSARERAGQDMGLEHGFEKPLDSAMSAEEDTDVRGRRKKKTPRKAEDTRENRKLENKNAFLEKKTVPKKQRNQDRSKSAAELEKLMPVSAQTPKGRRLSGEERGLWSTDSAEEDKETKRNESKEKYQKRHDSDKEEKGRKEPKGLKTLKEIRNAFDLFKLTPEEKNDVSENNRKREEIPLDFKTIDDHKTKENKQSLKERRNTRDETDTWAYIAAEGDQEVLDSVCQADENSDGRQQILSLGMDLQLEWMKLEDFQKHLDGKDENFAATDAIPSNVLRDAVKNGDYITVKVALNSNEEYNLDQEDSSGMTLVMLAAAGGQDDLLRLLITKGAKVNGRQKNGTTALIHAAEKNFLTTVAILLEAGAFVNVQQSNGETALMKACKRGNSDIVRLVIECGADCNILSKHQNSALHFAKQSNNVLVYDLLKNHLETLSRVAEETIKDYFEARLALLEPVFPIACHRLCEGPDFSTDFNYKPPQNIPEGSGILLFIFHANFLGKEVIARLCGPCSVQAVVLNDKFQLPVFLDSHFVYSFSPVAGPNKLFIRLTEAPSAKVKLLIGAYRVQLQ
Summary of the method: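 MPP8 (50 nM) was preincubated with biotinylated H3(1-18)K9me3 peptide (50 nM) in PBS pH 7.4, 0.01% Tween-20 for 30 min at room temperature, then with compounds for 30 min; binding was detected by AlphaScreen.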

[13] = target: Transient receptor potential cation channel subfamily V member 1 (Homo sapiens) (UniProt Q8NER1); assay: HTS Assay for Compounds that Act as Enhancers of the Vanilloid Receptor 1 (AID 488979); also: 0% is about no effect
Chain of Transient receptor potential cation channel subfamily V member 1 (Homo sapiens) (Q8NER1 whole entry, looked up): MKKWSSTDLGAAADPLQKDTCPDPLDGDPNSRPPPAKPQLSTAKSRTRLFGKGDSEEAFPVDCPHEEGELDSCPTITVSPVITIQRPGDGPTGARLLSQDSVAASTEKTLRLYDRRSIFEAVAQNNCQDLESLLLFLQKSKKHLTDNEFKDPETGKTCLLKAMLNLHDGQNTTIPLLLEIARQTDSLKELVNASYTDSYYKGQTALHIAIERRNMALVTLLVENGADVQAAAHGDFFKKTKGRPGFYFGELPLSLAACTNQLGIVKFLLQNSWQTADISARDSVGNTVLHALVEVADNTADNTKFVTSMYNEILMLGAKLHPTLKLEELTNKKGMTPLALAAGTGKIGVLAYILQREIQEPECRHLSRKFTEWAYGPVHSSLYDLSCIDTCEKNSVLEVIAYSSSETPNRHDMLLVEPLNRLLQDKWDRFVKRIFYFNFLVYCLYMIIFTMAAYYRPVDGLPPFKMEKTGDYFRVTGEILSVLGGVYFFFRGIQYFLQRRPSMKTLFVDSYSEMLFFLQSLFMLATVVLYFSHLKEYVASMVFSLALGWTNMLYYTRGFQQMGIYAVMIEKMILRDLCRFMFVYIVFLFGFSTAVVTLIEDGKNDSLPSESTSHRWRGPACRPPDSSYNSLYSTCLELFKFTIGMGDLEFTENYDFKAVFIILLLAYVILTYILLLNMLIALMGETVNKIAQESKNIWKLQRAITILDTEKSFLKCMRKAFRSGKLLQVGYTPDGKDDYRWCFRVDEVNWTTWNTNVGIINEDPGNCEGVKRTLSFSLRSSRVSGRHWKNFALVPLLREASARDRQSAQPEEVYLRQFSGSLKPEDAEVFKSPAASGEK
Summary of the method: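 TRPV1-expressing cells loaded with Fluo-8 calcium dye; compounds added and calcium influx read kinetically for 3 min (agonist phase), then capsaicin at EC20 added and read 2 min more for enhancement. Fluorescence ex 480/em 520 nm.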

[14] = target: Thyrotropin receptor (Homo sapiens) (UniProt P16473); assay: qHTS Assay for Antagonists of the Thyroid Stimulating Hormone Receptor (AID 488980); also: series mostly up to about 58 µM; 0% is about no effect
Chain of Thyrotropin receptor (Homo sapiens) (P16473 whole entry, looked up): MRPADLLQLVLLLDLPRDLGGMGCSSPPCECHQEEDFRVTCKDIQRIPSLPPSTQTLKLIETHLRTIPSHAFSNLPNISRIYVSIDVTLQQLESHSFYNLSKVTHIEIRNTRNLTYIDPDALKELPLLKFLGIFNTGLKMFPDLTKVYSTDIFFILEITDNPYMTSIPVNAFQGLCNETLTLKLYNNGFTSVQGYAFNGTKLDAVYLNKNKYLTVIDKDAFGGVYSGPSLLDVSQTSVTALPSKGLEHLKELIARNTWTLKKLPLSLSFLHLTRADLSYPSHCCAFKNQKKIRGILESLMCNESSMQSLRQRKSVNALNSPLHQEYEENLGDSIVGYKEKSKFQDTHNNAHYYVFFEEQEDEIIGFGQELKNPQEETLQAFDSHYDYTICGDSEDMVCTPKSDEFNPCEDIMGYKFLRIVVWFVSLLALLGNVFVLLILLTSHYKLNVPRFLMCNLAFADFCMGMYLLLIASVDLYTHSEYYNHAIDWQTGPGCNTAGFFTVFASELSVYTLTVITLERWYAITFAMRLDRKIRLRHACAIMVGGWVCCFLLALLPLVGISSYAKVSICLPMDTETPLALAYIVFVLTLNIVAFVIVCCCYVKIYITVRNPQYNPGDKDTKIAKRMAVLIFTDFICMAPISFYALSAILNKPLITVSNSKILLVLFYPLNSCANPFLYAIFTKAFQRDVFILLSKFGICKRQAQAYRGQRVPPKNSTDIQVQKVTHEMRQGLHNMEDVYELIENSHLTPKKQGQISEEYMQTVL
Summary of the method: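 HEK293 cells transfected with human TSHR, suspended in HEPES-buffered HBSS with 70 uM RO 20-1724, were treated with compounds plus TSH at EC80 (4 nM final). cAMP was measured by competitive HTRF (cryptate anti-cAMP antibody, cAMP-d2 acceptor).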

[15] = target: Thyrotropin-releasing hormone receptor (Homo sapiens) (UniProt P34981); assay: qHTS for Small Molecule Agonists and Allosteric Enhancers of Human TRH Receptor: Validation Screen for Agonists (AID 493127;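 active = calcium activation more than 3 SD above the typical response in the agonist read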;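 also: intracellular calcium rise by fluo-8 fluorescence before TRH EC20 addition; 0% is about no effect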); details: TRH receptor agonist cell assay; at 2 µM; hits give high values
Summary of the method: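 Compounds are added by online pintool to dye-loaded TRHR cells while fluorescence is recorded every second. A rise in calcium signal during the agonist read marks activation; a later 10 nM TRH addition (EC20) serves the separate enhancer mode.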

[16] = target: Galactokinase (Homo sapiens) (UniProt P51570); assay: qHTS Validation Assay for Inhibitors of Human Galactokinase (GALK) (AID 493189); also: 0% is about no effect
Chain of Galactokinase (Homo sapiens) (P51570 whole entry, looked up): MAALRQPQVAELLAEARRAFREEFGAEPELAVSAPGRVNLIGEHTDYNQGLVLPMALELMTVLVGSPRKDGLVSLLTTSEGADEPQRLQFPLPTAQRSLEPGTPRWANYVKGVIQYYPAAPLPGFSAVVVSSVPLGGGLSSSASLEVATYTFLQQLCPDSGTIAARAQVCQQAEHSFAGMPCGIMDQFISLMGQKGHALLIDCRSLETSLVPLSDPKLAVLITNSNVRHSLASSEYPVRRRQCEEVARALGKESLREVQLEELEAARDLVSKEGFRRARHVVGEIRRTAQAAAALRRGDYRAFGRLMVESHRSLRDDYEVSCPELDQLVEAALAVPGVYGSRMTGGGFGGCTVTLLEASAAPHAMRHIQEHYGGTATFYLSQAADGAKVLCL
Summary of the method: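 GALK (5 nM) with 35 uM ATP and 100 uM galactose in HEPES pH8.0, MgCl2, NaCl, DTT, BSA; 1 h at room temperature. Residual ATP read by Kinase-Glo Plus luminescence after 10 min.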

[17] = target: Ubiquitin carboxyl-terminal hydrolase 1 (Homo sapiens) (UniProt O94782); assay: Inhibitors of USP1/UAF1: Pilot qHTS (AID 504865);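 also: rhodamine fluorescence freed from ubiquitin-rhodamine substrate followed over time; top concentration of the series differs between compounds; % is scaled to controls: 0 for no effect and ±100 for the full control effect; nearly all actives have a fitted effect of over 35% in size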
Chain of Ubiquitin carboxyl-terminal hydrolase 1 (Homo sapiens) (O94782 whole entry, looked up): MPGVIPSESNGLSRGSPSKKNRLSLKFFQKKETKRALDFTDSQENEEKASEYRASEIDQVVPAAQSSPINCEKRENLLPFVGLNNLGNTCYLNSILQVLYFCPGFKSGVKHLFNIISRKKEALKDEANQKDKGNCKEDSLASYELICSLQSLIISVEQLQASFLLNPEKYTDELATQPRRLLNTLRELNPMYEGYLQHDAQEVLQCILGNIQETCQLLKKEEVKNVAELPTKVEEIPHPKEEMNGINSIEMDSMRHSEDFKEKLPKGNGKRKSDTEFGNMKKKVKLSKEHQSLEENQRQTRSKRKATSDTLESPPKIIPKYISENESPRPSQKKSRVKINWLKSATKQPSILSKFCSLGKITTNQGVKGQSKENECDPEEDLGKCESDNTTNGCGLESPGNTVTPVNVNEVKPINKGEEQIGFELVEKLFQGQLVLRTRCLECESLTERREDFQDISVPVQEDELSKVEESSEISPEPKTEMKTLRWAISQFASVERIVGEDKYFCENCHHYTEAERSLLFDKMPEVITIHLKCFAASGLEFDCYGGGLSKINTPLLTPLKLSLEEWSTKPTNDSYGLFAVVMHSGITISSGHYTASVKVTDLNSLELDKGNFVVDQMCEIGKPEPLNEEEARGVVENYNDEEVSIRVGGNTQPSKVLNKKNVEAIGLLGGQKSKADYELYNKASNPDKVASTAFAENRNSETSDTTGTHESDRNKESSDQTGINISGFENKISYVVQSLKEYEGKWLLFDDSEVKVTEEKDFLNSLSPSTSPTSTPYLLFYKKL
Summary of the method: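 USP1/UAF1 complex (1nM) preincubated with compound 15 min at room temperature, then Ub-Rho substrate (150nM final) added. Fluorescence read kinetically at 480/540 nm, 6 reads every 60 seconds. Buffer: 50mM HEPES pH 7.8, 0.5mM EDTA, 0.1 mg/ml BSA, 1mM TCEP, 0.01% Tween-20.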

[18] = target: DNA dC->dU-editing enzyme APOBEC-3G (Homo sapiens) (UniProt Q9HC16); assay: qHTS for inhibitors of Vif-A3G interactions: Validation (AID 588379); also: 0% is about no effect
Chain of DNA dC->dU-editing enzyme APOBEC-3G (Homo sapiens) (Q9HC16 whole entry, looked up): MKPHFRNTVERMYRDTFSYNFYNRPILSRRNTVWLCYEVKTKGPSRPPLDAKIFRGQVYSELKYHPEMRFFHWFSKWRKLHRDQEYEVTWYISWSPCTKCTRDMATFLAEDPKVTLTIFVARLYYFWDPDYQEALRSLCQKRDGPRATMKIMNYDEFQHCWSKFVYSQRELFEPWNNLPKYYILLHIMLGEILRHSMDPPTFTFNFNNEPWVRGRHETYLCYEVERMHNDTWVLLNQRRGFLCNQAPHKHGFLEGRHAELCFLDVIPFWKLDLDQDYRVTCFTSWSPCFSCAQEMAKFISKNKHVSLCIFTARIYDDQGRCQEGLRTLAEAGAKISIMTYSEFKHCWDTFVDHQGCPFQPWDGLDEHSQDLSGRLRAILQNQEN
Summary of the method: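 Yellow fluorescence (Ex 488, Em 500-530) of Vif-coexpressing HeLa A3G-eYFP cells, scanned by Acumen cytometer, reports blocked A3G degradation. Cells plated at 700/well overnight at 37 deg C before compound addition, then a further overnight compound incubation at 37 deg C.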

[19] = target: Voltage-gated inwardly rectifying potassium channel KCNH2 (Homo sapiens) (UniProt Q12809); assay: qHTS Assay for Small Molecule Inhibitors of the Human hERG Channel Activity (AID 588834);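 also: top concentration of the series differs between compounds; % is scaled to controls: 0 for no effect and ±100 for the full control effect; lower thallium flux fluorescence means stronger hERG block; nearly all actives have a fitted effect of over 50% in size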
Summary of the method: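 In hERG-transduced U2OS cells, dye-loaded for 1 hr at room temperature in dark, test compounds incubated 10 min at 37 °C before thallium stimulation. AC50 values derived by Hill modelling of concentration-response.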

[20] = test system: Zika virus NS2B-NS3 protease; assay: Primary screen GU AMC qHTS for Zika virus inhibitors (AID 1347154);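 also: 0% = no-inhibitor control and -100% = no-enzyme control; nearly all actives have a fitted effect of over 70% in size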
Summary of the method: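 Unlinked Zika NS2B hydrophilic domain/NS3 protease domain noncovalent complex (25 nM final) in 10 mM Tris-HCl pH 8.0, 0.01% Tween 20, with AMC peptide substrate. Fluorescence (ex 340, em 450 nm) change over 15 min, room temperature; percent inhibition fitted to 4-parameter Hill equation.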

[21] = Primary qHTS for small molecule stabilizers of the endoplasmic reticulum resident proteome: Secreted ER Calcium Modulated Protein (SERCaMP) assay (AID 1508630); also: % is scaled to controls: 0 for no effect and ±100 for the full control effect
Summary of the method: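 The SH-SY5Y reporter protocol was run at 3 concentrations up to 38.3 uM (primary) or 11 concentrations (follow-up): 16 h compound, 100 nM thapsigargin for 4 h, then extracellular luciferase luminescence.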

N[C@@H](Cn1cc(I)c(=O)[nH]c1=O)C(=O)O
inactive: Potency [1] | Potency [2] | Potency [3] | Potency [4] | outcome [5] | outcome [6] | Potency [7] | Potency [8] | Potency [9] | Potency [10] | Potency [11] | Potency [12] | outcome [13] | outcome [14] | activation [15] 0.375% | outcome [16] | Potency [17] | Potency [18] | Potency [19] | Potency [20] | Potency [21]
